Measured values: PubChem BioAssay AID1117293 (Broad Institute, 2014)
Potency and affinity values are given separately. Results filed as inconclusive are left out. Unmarked numbers belong to inactive results. Active and inactive are the calls of the source.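 How the source made its calls: active means cytotoxic in every repeat run, with fitted half-maximal concentration at most twice the top tested dose; inconclusive means runs disagree, or flat partial drop, or poor curve fit; inactive means inactive in every run.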

Assay: HEK293T cell cytotoxicity, dose response, cytotoxicity control, CellTiter-Glo luminescence, dry powder, set 20 (AID 1117293)
Conditions: HEK293T viability, CellTiter-Glo ATP luminescence, 72 h; series mostly up to 26 µM; activity change, negative = cytotoxicity: at the top concentration

**Q.** Which “activity change, negative = cytotoxicity” value does the source give for `COc1ccc(C(=O)Nc2cc(C(F)(F)F)ccc2N2CCCCC2)cc1S(=O)(=O)O` here?
**A.** The value was -0.693%.

**Q.** For `COc1ccc(C(=O)O)cc1S(=O)(=O)Nc1ccc(N2CCCCC2)cc1C(F)(F)F`, which “activity change, negative = cytotoxicity” value is on record?
**A.** Its value is 4.22%.

**Q.** With `O=S(=O)(Nc1cc(C(F)(F)F)ccc1N1CCCCC1)c1ccc(F)cc1` as the molecule, how does the “activity change, negative = cytotoxicity” value read?
**A.** Its value is -23.4%.

**Q.** Which “activity change, negative = cytotoxicity” value does the source give for `NC(=NCCc1c[nH]c2ccccc12)NS(=O)(=O)c1cc(F)ccc1F` here?
**A.** Its value is -14.3%.

**Q.** For `O=[N+]([O-])c1ccc(S(=O)(=O)Nc2cc(C(F)(F)F)ccc2N2CCCCC2)c([N+](=O)[O-])c1`, which “activity change, negative = cytotoxicity” value is on record?
**A.** Its value is 1.21%.

**Q.** For `CC(=O)N1CCN(C(=O)C2CCCN2C(=O)Nc2ccc(C)cc2)CC1` (centres undefined), which “activity change, negative = cytotoxicity” value is on record?
**A.** Its value is 3.43%.

**Q.** Which “activity change, negative = cytotoxicity” value does the source give for `CC(=O)N1CCN(C(=O)C2(NC(=O)Nc3ccc(C(C)C)cc3)CCCCC2)CC1` here?
**A.** The value was -3.9%.

**Q.** For `COc1ccc(C(=O)O)cc1S(=O)(=O)N1CCN(c2ccc(C(F)(F)F)cc2N)CC1`, which “activity change, negative = cytotoxicity” value is on record?
**A.** Its value is 8.49%.

**Q.** For `CC(=O)N1CCN(C(=O)C2(NC(=O)Nc3ccccc3C(F)(F)F)CCCCC2)CC1`, which “activity change, negative = cytotoxicity” value is on record?
**A.** Its value is -13.6%.

**Q.** For `Cc1ccc(NC(=O)NC2(C(=O)N3CCOCC3)CCCCC2)cc1`, which “activity change, negative = cytotoxicity” value is on record?
**A.** The value was -8.01%.

**Q.** Which “activity change, negative = cytotoxicity” value does the source give for `O=S(=O)(Nc1cc(C(F)(F)F)ccc1N1CCCCC1)c1ccc(C(F)(F)F)cc1` here?
**A.** The value was -43.1%.

**Q.** Which “activity change, negative = cytotoxicity” value does the source give for `CC(=O)N1CCN(C(=O)C2(NC(=O)Nc3ccc(C(F)(F)F)cc3)CCCC2)CC1` here?
**A.** The value was -14.6%.

**Q.** For `COc1ccc(C(=O)O)cc1S(=O)(=O)Nc1cc(C(F)(F)F)ccc1N1CCCCC1`, which outcome is on record?
**A.** Its outcome is “inactive”.

**Q.** Which “activity change, negative = cytotoxicity” value does the source give for `COc1ccc(C(=O)Nc2cc(C(F)(F)F)ccc2N2CCCC2)cc1S(=O)(=O)O` here?
**A.** The value was -14.3%.

**Q.** Which “activity change, negative = cytotoxicity” value does the source give for `CC(=O)N1CCN(C(=O)C2(NC(=O)Nc3ccc(F)cc3)CCCC2)CC1` here?
**A.** The value was -2.16%.

**Q.** Which “activity change, negative = cytotoxicity” value does the source give for `CC(=O)N1CCN(C(=O)C2(NC(=O)Nc3ccc(C)cc3)CC2)CC1` here?
**A.** Its value is -6.62%.

**Q.** With `O=S(=O)(O)c1ccc(N2N=C(c3ccccc3)CC2c2ccccc2)cc1` (centres undefined) as the molecule, how does the “activity change, negative = cytotoxicity” value read?
**A.** Its value is -6.63%.

**Q.** Which “activity change, negative = cytotoxicity” value does the source give for `COc1ccc(C(=O)Nc2cc(C(F)(F)F)ccc2N2CCOCC2)cc1S(=O)(=O)O` here?
**A.** The value was -8.67%.

**Q.** For `CC(=O)N1CCN(C(=O)C2(NC(=O)Nc3ccc(C(F)(F)F)cc3)CCCCC2)CC1`, which “activity change, negative = cytotoxicity” value is on record?
**A.** The value was -10.4%.

**Q.** For `COc1ccc(C(=O)Nc2cc(C)ccc2N2CCCCC2)cc1S(=O)(=O)O`, which “activity change, negative = cytotoxicity” value is on record?
**A.** The value was -1.51%.

**Q.** For `CC(=O)N1CCN(C(=O)C2(NC(=O)NC(C)(C)C)CCCCC2)CC1`, which “activity change, negative = cytotoxicity” value is on record?
**A.** The value was -21.7%.

**Q.** Which “activity change, negative = cytotoxicity” value does the source give for `CC(=O)N1CCN(C(=O)C2(NC(=O)Nc3ccc(F)cc3)CCCCC2)CC1` here?
**A.** Its value is -2.65%.

**Q.** With `CC(=O)N1CCN(C(=O)C2(NC(=O)Nc3ccc(C(C)C)cc3)CCCC2)CC1` as the molecule, how does the “activity change, negative = cytotoxicity” value read?
**A.** Its value is 4.56%.

**Q.** For `CC(=O)N1CCN(C(=O)C(C)(C)NC(=O)Nc2ccc(C)cc2)CC1`, which “activity change, negative = cytotoxicity” value is on record?
**A.** The value was -10.8%.
